Measured values as given in PubChem BioAssay AID1508601 (ICCB-Longwood Screening Facility, Harvard Medical School, 2020).
Out of some 5,700 compounds screened, about 85 (1%) were called active. Rule as the data show it: active = p53-positive nuclei above about 36% (passing the limit was not always enough); inactive = the rest. The full list was thinned out, with actives kept by preference.

How the values were obtained:
[1] = nuclear p53 accumulation, HPV+ cells – imaging, p53-positive nuclei imaging, 24 h, 48 h (AID 1508601); conditions: 24/48 h
[2] = molecular target: Cellular tumor antigen p53 (Homo sapiens) (UniProt P04637); experiment: as above; conditions: 24/48 h, stronger effect = higher value
Sequence of Cellular tumor antigen p53 (Homo sapiens) (P04637 whole entry, looked up): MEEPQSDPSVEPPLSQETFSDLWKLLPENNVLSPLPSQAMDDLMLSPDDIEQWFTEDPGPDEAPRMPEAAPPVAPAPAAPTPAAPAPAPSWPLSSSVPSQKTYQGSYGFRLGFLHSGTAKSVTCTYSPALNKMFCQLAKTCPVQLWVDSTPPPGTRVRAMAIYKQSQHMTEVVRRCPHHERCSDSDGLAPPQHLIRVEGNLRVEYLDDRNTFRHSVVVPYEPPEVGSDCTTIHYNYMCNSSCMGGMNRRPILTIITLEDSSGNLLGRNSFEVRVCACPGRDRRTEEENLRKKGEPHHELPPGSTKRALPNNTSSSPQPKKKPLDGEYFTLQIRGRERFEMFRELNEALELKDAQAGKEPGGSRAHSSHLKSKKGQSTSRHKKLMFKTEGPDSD

[3] = measured here: cell number at 24 h, concentration not given here
[4] = measured here: cell number at 48 h, concentration not given here
[5] = measured here: p53 positive nuclei at 24 h, concentration not given here
[6] = measured here: cell number at 24 h, Library stock concentration: 3.33 mM
[7] = measured here: cell number at 48 h, Library stock concentration: 3.33 mM
[8] = Library stock concentration: 3.33 mM
[9] = measured here: p53 positive nuclei at 24 h, Library stock concentration: 3.33 mM

Compound: Cn1ncc(NC(=O)CCc2cn3ccccc3n2)n1
- nuclei count, normalised [1, 3]: 84.4%
- nuclei count, normalised [1, 4]: 90.1%
- p53-positive nuclei, normalised ([2]; concentration not given here): -0.189% (inactive)
- p53-positive nuclei, normalised [2, 5]: -0.142%

Compound: O=C(O)c1ccccc1
- nuclei count, normalised [1, 6]: 99.7%
- nuclei count, normalised [1, 7]: 99.1%
- p53-positive nuclei, normalised [2, 8]: -0.166% (inactive)
- p53-positive nuclei, normalised [2, 9]: -0.28%

Compound: CN(NC(=O)CC(=O)NN(C)C(=S)c1ccccc1)C(=S)c1ccccc1
- nuclei count, normalised ([1]; measured here: cell number at 24 h, Library stock concentration: 500 nM): 98.9%
- nuclei count, normalised ([1]; measured here: cell number at 24 h, Library stock concentration: 1.5 uM): 108%
- nuclei count, normalised ([1]; measured here: cell number at 24 h, Library stock concentration: 4.6 uM): 110%
- nuclei count, normalised ([1]; measured here: cell number at 24 h, Library stock concentration: 13.7 uM): 111%
- nuclei count, normalised ([1]; measured here: cell number at 24 h, Library stock concentration: 41 uM): 94.3%
- nuclei count, normalised ([1]; measured here: cell number at 24 h, Library stock concentration: 123 uM): 64.8%
- nuclei count, normalised ([1]; measured here: cell number at 24 h, Library stock concentration: 370 uM): 60.9%
- nuclei count, normalised ([1]; measured here: cell number at 24 h, Library stock concentration: 1.111 mM): 60.4%
- nuclei count, normalised [1, 6]: 51.3%
- nuclei count, normalised ([1]; measured here: cell number at 24 h, Library stock concentration: 3.333 mM): 54.8%
- nuclei count, normalised ([1]; measured here: cell number at 24 h, Library stock concentration: 10 mM): 54.4%
- nuclei count, normalised ([1]; measured here: cell number at 48 h, Library stock concentration: 500 nM): 104%
- nuclei count, normalised ([1]; measured here: cell number at 48 h, Library stock concentration: 1.5 uM): 107%
- nuclei count, normalised ([1]; measured here: cell number at 48 h, Library stock concentration: 4.6 uM): 108%
- nuclei count, normalised ([1]; measured here: cell number at 48 h, Library stock concentration: 13.7 uM): 110%
- nuclei count, normalised ([1]; measured here: cell number at 48 h, Library stock concentration: 41 uM): 100%
- nuclei count, normalised ([1]; measured here: cell number at 48 h, Library stock concentration: 123 uM): 63.4%
- nuclei count, normalised ([1]; measured here: cell number at 48 h, Library stock concentration: 370 uM): 55%
- nuclei count, normalised ([1]; measured here: cell number at 48 h, Library stock concentration: 1.111 mM): 52.6%
- nuclei count, normalised [1, 7]: 44.1%
- nuclei count, normalised ([1]; measured here: cell number at 48 h, Library stock concentration: 3.333 mM): 48.4%
- nuclei count, normalised ([1]; measured here: cell number at 48 h, Library stock concentration: 10 mM): 43.1%
- p53-positive nuclei, normalised ([2]; Library stock concentration: 500 nM): 0.0337% (inactive)
- p53-positive nuclei, normalised ([2]; Library stock concentration: 1.5 uM): -0.251% (inactive)
- p53-positive nuclei, normalised ([2]; Library stock concentration: 4.6 uM): 0.0195% (inactive)
- p53-positive nuclei, normalised ([2]; Library stock concentration: 13.7 uM): 0.51% (inactive)
- p53-positive nuclei, normalised ([2]; Library stock concentration: 41 uM): 5.45% (inactive)
- p53-positive nuclei, normalised ([2]; Library stock concentration: 123 uM): 37% (active)
- p53-positive nuclei, normalised ([2]; Library stock concentration: 370 uM): 48.3% (active)
- p53-positive nuclei, normalised ([2]; Library stock concentration: 1.111 mM): 55.8% (active)
- p53-positive nuclei, normalised [2, 8]: 56.4% (active)
- p53-positive nuclei, normalised ([2]; Library stock concentration: 3.333 mM): 64.9% (active)
- p53-positive nuclei, normalised ([2]; Library stock concentration: 10 mM): 64.3% (active)
- p53-positive nuclei, normalised ([2]; measured here: p53 positive nuclei at 24 h, Library stock concentration: 500 nM): -0.0555%
- p53-positive nuclei, normalised ([2]; measured here: p53 positive nuclei at 24 h, Library stock concentration: 1.5 uM): -0.0139%
- p53-positive nuclei, normalised ([2]; measured here: p53 positive nuclei at 24 h, Library stock concentration: 4.6 uM): -0.119%
- p53-positive nuclei, normalised ([2]; measured here: p53 positive nuclei at 24 h, Library stock concentration: 13.7 uM): 1.05%
- p53-positive nuclei, normalised ([2]; measured here: p53 positive nuclei at 24 h, Library stock concentration: 41 uM): 14.4%
- p53-positive nuclei, normalised ([2]; measured here: p53 positive nuclei at 24 h, Library stock concentration: 123 uM): 69.4%
- p53-positive nuclei, normalised ([2]; measured here: p53 positive nuclei at 24 h, Library stock concentration: 370 uM): 85.7%
- p53-positive nuclei, normalised ([2]; measured here: p53 positive nuclei at 24 h, Library stock concentration: 1.111 mM): 93.5%
- p53-positive nuclei, normalised [2, 9]: 80.8%
- p53-positive nuclei, normalised ([2]; measured here: p53 positive nuclei at 24 h, Library stock concentration: 3.333 mM): 103%
- p53-positive nuclei, normalised ([2]; measured here: p53 positive nuclei at 24 h, Library stock concentration: 10 mM): 104%

Compound: O=C(O)CCNC(=O)c1ccccc1
- nuclei count, normalised [1, 6]: 113%
- nuclei count, normalised [1, 3]: 110%
- nuclei count, normalised [1, 7]: 105%
- nuclei count, normalised [1, 4]: 110%
- p53-positive nuclei, normalised [2, 8]: 0.0364% (inactive)
- p53-positive nuclei, normalised ([2]; concentration not given here): 0.0211% (inactive)
- p53-positive nuclei, normalised [2, 9]: -0.327%
- p53-positive nuclei, normalised [2, 5]: -0.211%

Compound: CCCCCC(=O)/C=C/[C@H]1[C@H](O)CC(=O)[C@@H]1CCCCCCC(=O)O
- nuclei count, normalised [1, 3]: 107%
- nuclei count, normalised [1, 4]: 107%
- p53-positive nuclei, normalised ([2]; concentration not given here): -0.0323% (inactive)
- p53-positive nuclei, normalised [2, 5]: -0.0183%

Compound: CCCCCNC(=O)N1CCC2(CC1)Nc1ccccc1N(CC1CC1)C2=O
- nuclei count, normalised [1, 3]: 105%
- nuclei count, normalised [1, 4]: 110%
- p53-positive nuclei, normalised ([2]; concentration not given here): -0.23% (inactive)
- p53-positive nuclei, normalised [2, 5]: -0.154%
